Screening results deposited in PubChem by National Center for Advancing Translational Sciences (NCATS).
ATXN2 expr inh = Primary qHTS for Inhibitors of ATXN expression; HEK-293 ATXN2-luciferase reporter, luminescence, 24 h; Potency, µM (top dose mostly 57 µM), without a hit: top-dose activity change, negative = inhibition, most hits filed as inhibitors; 0.72% of 360,000 active; also: potency is read from the fitted curve at half-maximal effect; % is scaled to controls: 0 for no effect and ±100 for the full control effect; nearly all actives have a fitted effect of over 55% in size
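qHTS (up to 57 uM final) was run with 24 h compound exposure of reporter cells at 37 °C. Each well was multiplexed: SteadyGlo luminescence measured ATXN2-luciferase expression after a fluorogenic Gly-Phe-AFC viability readout (25 uM final).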
IL-1B inflam inh = qHTS for Inhibitors of Inflammasome Signaling: IL-1-beta AlphaLISA Primary Screen; 4.7% of 360,000 active; activity change, % at 57.5 µM; THP-1 LPS/ATP IL-1B secretion, AlphaLISA, 16 h; stronger effect = lower value; AID 743279, 2014; in the data active = activity change below about -50%; inconclusive = mostly about -30% to -49%; also: % is scaled to controls: 0 for no effect and ±100 for the full control effect
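Secreted IL-1B measured by AlphaLISA bead assay after 16 h compound exposure of THP-1 cells; compounds (final up to 57.5 uM) added 1 h before LPS (250 ng/mL) and ATP (1.25 mM) stimulation; lower signal means less secretion.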
TGFb SMAD3 inh = qHTS for Inhibitors of TGF-b. HepG2 CAGA-GFP TGF-b/SMAD3 reporter, GFP fluorescence, 18 h; TGF-beta stimulated, 500 pg/mL final. Potency, µM (top dose mostly 46.1 µM), for the others: top-dose activity, negative = inhibition, most hits filed as inhibitors. 1.2% of 410,000 active. AID 588855, 2011; also: potency is read from the fitted curve at half-maximal effect; % is scaled to controls: 0 for no effect and ±100 for the full control effect; nearly all actives have a fitted effect of over 65% in size
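Per well, imaged GFP fluorescence of HEPG2 CAGA-GFP cells gives the signal; cells get compound, then TGF-beta (500 pg/mL final), 18 h at 37 degrees C; %Activity versus -TGF-beta and +DMSO controls.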
HepG2 tox = qHTS for Inhibitors of TGF-b: Cytotox Counterscreen. HepG2 CAGA-GFP viability, ATP luminescence, 18 h. 0.76% of 410,000 active. Potency, µM (highest dose often 46.1 µM), without a hit: top-dose activity change, negative = cytotoxicity, actives largely listed as cytotoxic; also: potency is read from the fitted curve at half-maximal effect
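HepG2 CAGA-GFP cells (1000/well, DMEM with 1% FBS) received compound, then TGF-beta at 500 pg/mL final, and were incubated 18 hours at 37 degrees C. Viability was read by CellTiter-Glo luminescence. Media-only wells were set as complete cell-killing and DMSO as no toxicity.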
S2 tox = Viability Counterscreen for Primary qHTS for Inhibitors of ATXN expression; S2 cells (HEK-293 line with an ATXN2-luciferase reporter) viability, CellTiter-Fluor protease fluorescence, 24 h; Potency, µM (series often up to 56.7 µM), usual class: cytotoxic; 0.49% of 400,000 active; AID 651635, 2014; also: potency is read from the fitted curve at half-maximal effect; nearly all actives have a fitted effect of over 40% in size
* hit, by the source's call; i = inactive; ? = inconclusive; / = no result shown; [ ] = dose if it differs, or a comment. This is a sample that favours compounds with a hit; in the whole collection about 5.7% have one here. Unless noted, calls follow the shape of the dose curve; as a rule, active = well fitted curve in the direction sought with a large enough effect; inconclusive = small, poorly fitted or top-dose-only effect, or another doubt; inactive = no such curve, though single readings can be large; an effect the other way counts as inactive or inconclusive.

SMILES | ATXN2 expr inh | IL-1B inflam inh | TGFb SMAD3 inh | HepG2 tox | S2 tox
CC1=C(O)C(=O)C=C2C1=CC=C1[C@@]2(C)CC[C@@]2(C)[C@@H]3C[C@](C)(C(=O)O)CC[C@]3(C)CC[C@]12C | 2.4µM* | / | / | / | /
O=C1/C(=C\c2ccc([N+](=O)[O-])cc2)N2CCC1CC2 | -21%[11.3 µM] | -64* | 2% | -15% | i
CC(=O)NC1CCSC1=O (configuration not stated) | 7% | / | / | / | i
CN[C@]1(c2ccccc2Cl)CCCCC1=O | / | / | / | / | i
COc1ccc(CNCCc2ccccc2F)c(OC)c1C | -22% | -65* | -9% | -31% | i
Oc1ccc2c3c1O[C@H]1[C@@H](O)C=C[C@H]4[C@H](C2)NCC[C@@]341 | / | / | / | / | i
FC(F)(F)c1ccc(CNCCc2ccc3c(c2)OCO3)cc1 | / | ? | -2% | -33% | ?
CCn1c(=N)n(Cc2ccccc2F)c2ccccc21 | -18% | ? | -11% | -22% | ?
COc1cc(C(=O)N/N=C/C23CC[C@@H](O)CC2(O)CC[C@@H]2[C@@H]3CCC3(C)C(C4=CC(=O)OC4)CCC23O)ccc1O (some centres not stated) | ? | 25 | 2% | -41% | i
C[C@@]12CC(=O)[C@H]3[C@@H](CCC4=CC(=O)CC[C@]43C)[C@H]1CCC2=O | / | / | / | / | i
Cc1ccc(Cl)cc1NC(=O)Cn1c(=O)oc2cc(S(=O)(=O)N3CCCC3)ccc21 | / | / | / | -38% | /
C=CCN1CC[C@]23CCCC[C@H]2[C@H]1Cc1ccc(O)cc13 | -2% | / | / | / | i
C[n+]1ccc(-c2ccccc2)c2ccccc21 | -14% | 53 | ? | -18% | ?
COc1ccc(C(c2nnnn2Cc2ccccc2)N2CCC3(CC2)C(=O)NCN3c2ccccc2)cc1 (configuration not stated) | -6% | -58* | 11µM* | -1% | ?
NC(Cc1ccc(F)cc1)c1csc(Nc2cnccn2)n1 (configuration not stated) | 10% | ? | 2% | -34% | i
COc1ccc(-c2coc3c(C(=O)Nc4cc(OC)c(OC)c(OC)c4)cccc23)c(C)c1 | ? | -22 | 0% | -17% | ?
COc1ccc(C(c2nnnn2-c2ccc(OC)cc2)N2CCC3(CC2)C(=O)NCN3c2ccccc2)cc1 (configuration not stated) | ? | ? | ? | -1% | /
NCC(=O)c1ccc2ccccc2c1 | / | / | 11% | -17% | /
Cc1[nH]n(-c2ccccc2)c(=O)c1C(c1cccc([N+](=O)[O-])c1O)c1c(C)[nH]n(-c2ccccc2)c1=O | -12% | -3 | ? | -22% | i
CC(C)[C@H]1C(=O)O[C@H](C(C)C)C(=O)N(C)[C@@H](C(C)C)C(=O)O[C@H](C(C)C)C(=O)N(C)[C@@H](C(C)C)C(=O)O[C@H](C(C)C)C(=O)N1C | 7.9µM* | -8 | 5.6µM* | -38% | 10µM*
CCCNC(=O)C(Cc1ccc(C(F)(F)P(=O)(OCC)OCC)cc1)NC(=O)c1ccc(C#N)cc1 (configuration not stated) | 2% | -10 | -29% | -46% | i
CCOC(=O)[C@]12Cc3cc(C)ccc3[C@H]1N(Cc1ccccc1)C(=O)c1cc(F)c(F)cc12 | 18µM* | / | / | / | 16µM*
C=CC[C@H](CC(=O)N(CCO)Cc1ccccc1)C(=O)NC[C@H](OC(=O)[C@@H](CC=C)CC(=O)OC(C)(C)C)c1ccccc1 | ? | -71* | ? | -20% | 25µM*
Cc1ccccc1C1=NCC(=O)N(CC(=O)NCc2ccco2)c2sc3c(c21)CCCC3 | ? | -71* | -17% | -44% | ?
CC(C)C[C@H](CN)CC(=O)O | -4% | / | / | / | /
SMILES | ATXN2 expr inh | IL-1B inflam inh | TGFb SMAD3 inh | HepG2 tox | S2 tox
Cc1ccsc1-c1nc(CSCC(=O)N2CCC3(CC2)OCCO3)c(C)o1 | 1% | -27 | 0% | -27% | i
Cc1cccc(N=C2c3cc([N+](=O)[O-])ccc3-c3c2cc([N+](=O)[O-])cc3[N+](=O)[O-])c1 | ? | -96* | -6% | -16% | ?
O=C([O-])c1ccc(-[n+]2c(-c3ccccc3)cc(-c3ccccc3)cc2-c2ccccc2)cc1 | 6% | 22 | -6% | -18% | i
COc1cc(/C=C/[N+](=O)[O-])ccc1O | -26% | -65* | ? | -51% | ?
COc1cccc(CNCCc2c[nH]c3ccccc23)c1 | ? | -78* | 0% | -8% | i
CN1C(=O)/C(=C/c2cccn2-c2ccc3ccccc3c2)C(=O)NC1=S | ? | -117* | 16µM* | -51% | /
Nc1c(Br)cc2c3c(cccc13)-c1ccccc1-2 | 2% | -18 | 63% | 16µM* | i
CCOC(=O)c1c(C)[nH]c(C)c1S(=O)(=O)N1CCC(C(=O)N2CCN(c3cccc(Cl)c3)CC2)CC1 | 5% | / | ? | -4% | i
CCN(CC)C(=O)[C@@H]1C=C2c3cccc4[nH]cc(c34)C[C@H]2N(C)C1 | -17%[222 µM] | / | / | / | ?
Clc1ccc(-c2csc3ncnc(Sc4nnnn4C4CC4)c23)cc1 | / | / | ? | -99% | /
O=C(Oc1ccc([N+](=O)[O-])cc1)N1CCN(/[N+]([O-])=N/Oc2ccc([N+](=O)[O-])cc2[N+](=O)[O-])CC1 | / | / | ? | -107% | /
Fc1ccc(C2=CCN(C(c3ccc(Cl)cc3)c3nnnn3Cc3ccccc3)CC2)cc1 (configuration not stated) | 1% | -17 | -1% | -14% | i
CN(C)c1ccc([N+](=O)[O-])c([N+](=O)[O-])c1 | 0% | -59* | 8% | -9% | ?
OC1CCC(Nc2ccn3nc(-c4cccc(OCc5ccccc5)c4)cc3n2)CC1 (configuration not stated) | -5% | 11 | -19% | -25% | ?
COC(=O)C1=C(c2ccc(OCc3ccccc3)cc2)C[C@@H]2CC[C@H]1N2C(=O)NCCN1CCOCC1 | -26% | 12 | -18% | -2% | i
O=C(c1ccc(Cl)cc1)C1CCCN(Cc2cccc3ncccc23)C1 (configuration not stated) | / | 15 | ? | -38% | i
